From PubChem BioAssay (NCATS) come the findings set out here.

Assay [1] in a line: qHTS to identify inhibitors of the type 1 interferon - major histocompatibility complex class I in skeletal muscle: primary screen against the NCATS Mechanism Interrogation Plate v5.0 (MIPE) Libary (AID 1347411). Note: nearly all actives have a fitted effect of over 65% in size. Note: potency is the fitted concentration of half-maximal effect. The procedure, abridged: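 Cells were genome-edited human myoblasts carrying a HiBit tag on endogenous HLA-B. They were treated with IFN-beta (4.0 ng/ml) and titrated compounds (top 46 uM) for 24 hrs before lytic HiBiT detection.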

The target of assay [2] is Calcium and integrin-binding protein 1 (Homo sapiens) (UniProt Q99828). Kind of assay: Primary qHTS for Identification of Calcium Integrin Binding Protein 1 (CIB1) Competitor (AID 1508620).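 Note: GST tagged CIB1 binding a fluorescein labelled alphaIIb integrin peptide tracer; top concentration of the series differs between compounds.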 The procedure, abridged: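 CIB1-GST (1 uM final) and compound incubated 15 min at room temperature before adding FITC-alphaIIb peptide tracer (100 nM final). Competition for binding read by fluorescence polarization (ex 480, em 540) after another 15 min at room temperature.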
Sequence of Calcium and integrin-binding protein 1 (Homo sapiens) (Q99828 whole entry, looked up): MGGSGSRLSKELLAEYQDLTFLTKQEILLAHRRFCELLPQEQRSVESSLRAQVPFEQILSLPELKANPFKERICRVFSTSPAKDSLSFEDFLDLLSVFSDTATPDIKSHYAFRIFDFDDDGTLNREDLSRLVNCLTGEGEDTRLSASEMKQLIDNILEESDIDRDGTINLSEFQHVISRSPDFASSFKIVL

A short description of assay [3]: qHTS to identify inhibitors of the type 1 interferon - major histocompatibility complex class I in skeletal muscle: primary screen against the NCATS LOPAC collection (AID 1347405).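 Note: lytic HiBiT luminescence reporting HLA-B protein level.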 Note: potency is the fitted concentration of half-maximal effect. The procedure, abridged: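 Cells: C25cl48 human myoblasts, HiBiT-tagged HLA-B*08:01, stimulated with IFN-beta 4.0 ng/ml. Compounds are titrated 1:4.3 over 7 points from 46 uM final and incubated 24 hrs; endogenous MHC class I is quantified by HiBiT lytic luminescence.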
A general note: qHTS replaces the single test concentration by a dilution series.

A short description of assay [4]: qHTS for inhibitors of adenylyl cyclases using a fission yeast platform: a pilot screen against the NCATS LOPAC library (AID 1347410). The gist of the method: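 S. pombe CHP2027 (AC9-GNAS-PDE4D2) carrying PKA-repressed fbp1-GFP, incubated 18 h at 30C in EMM with LOPAC compounds at up to 57 uM. GFP gain-of-signal read by laser scanning cytometry; DMSO negative control.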

A short description of assay [5]: Validation qHTS assay for inhibitors of Activation Induced Cytidine Deaminase (AID): UDG Counterscreen signal (AID 1347427). The procedure, abridged:
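Counterscreen read of UDG activity (2 U/mL, 4/3x) in the FRET deamination format with AID (1 uM, 4/3x), DJC20/DJC23 substrates (250 nM, 4x), 4 h at room temperature. NaOH stop, fluorescence at 560 ex/665 em.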

In assay [6] the target is Single-stranded DNA cytosine deaminase (Homo sapiens) (UniProt Q9GZX7). Description: Validation qHTS assay for inhibitors of Activation Induced Cytidine Deaminase (AID): AID signal (AID 1347429). The procedure, abridged:
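In this coupled qHTS, AID deaminates a FRET-labelled ssDNA substrate in the presence of UDG over 4 hr at room temperature. Compounds span up to 114 uM final.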

The nature of assay [7]: Primary qHTS for small molecule stabilizers of the endoplasmic reticulum resident proteome: Secreted ER Calcium Modulated Protein (SERCaMP) assay (AID 1508630). The procedure, abridged:
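GLuc-SERCaMP-expressing SH-SY5Y cells, pretreated 16 h with compound, are challenged with thapsigargin to empty ER calcium stores; after 4 h, coelenterazine is added directly to the medium and luminescence is imaged.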

The target of assay [8] is Protein phosphatase 1D (Homo sapiens) (UniProt O15297). Kind of assay: RapidFire Mass Spectrometry qHTS Assay for Modulators of WT P53-Induced Phosphatase 1 (WIP1) (AID 1347424).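 Note: amount of dephosphorylated VEPPL-S-QETFS peptide product formed by WIP1; series mostly up to about 63 µM.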 The procedure, abridged: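 10 nM WIP1 + cpd, 1 h RT; + 2 uM VEPPL-pS-QETFS, 5 min RT; stop 0.5% formic acid; labelled product standard 1 uM; RapidFire MS. Buffer 50 mM Tris pH 7.5, 30 mM MgCl2, 1 mM TCEP.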
Sequence of Protein phosphatase 1D (Homo sapiens) (O15297 whole entry, looked up): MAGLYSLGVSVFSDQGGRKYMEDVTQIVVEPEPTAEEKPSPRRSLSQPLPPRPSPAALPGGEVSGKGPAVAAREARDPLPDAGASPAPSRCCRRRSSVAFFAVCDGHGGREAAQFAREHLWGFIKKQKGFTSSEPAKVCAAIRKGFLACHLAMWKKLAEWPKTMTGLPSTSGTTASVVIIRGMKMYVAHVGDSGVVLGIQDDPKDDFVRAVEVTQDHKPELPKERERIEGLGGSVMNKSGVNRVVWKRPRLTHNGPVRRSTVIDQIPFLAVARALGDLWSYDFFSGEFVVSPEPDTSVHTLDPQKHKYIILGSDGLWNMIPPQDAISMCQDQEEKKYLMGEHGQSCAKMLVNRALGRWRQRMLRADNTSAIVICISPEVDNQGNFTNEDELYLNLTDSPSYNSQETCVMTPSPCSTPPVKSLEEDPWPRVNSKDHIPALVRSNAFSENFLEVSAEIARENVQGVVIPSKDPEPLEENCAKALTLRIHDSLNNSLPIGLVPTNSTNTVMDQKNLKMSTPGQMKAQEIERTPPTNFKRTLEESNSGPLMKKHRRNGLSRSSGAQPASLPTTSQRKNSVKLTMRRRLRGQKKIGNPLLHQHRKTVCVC

Assay [9] shares this target. Description: Rhodamine-PBP qHTS Assay for Modulators of WT P53-Induced Phosphatase 1 (WIP1) (AID 1347425). The procedure, abridged:
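Steps: enzyme with Rh-PBP sensor and compounds, room-temperature incubation of 1 hr, baseline read, addition of VEPPL-pS-QETFS (10 uM final), kinetic fluorescence reads at 525/598 nm. Activity equals final minus baseline signal.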

For assay [10], the target named is Calcium and integrin-binding protein 1 (Homo sapiens) (UniProt Q99828). Kind of assay: Validation qHTS for Identification of Calcium Integrin Binding protein 1 (CIB1) Competitor (AID 1508618). The gist of the method: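 In this qHTS validation, the LOPAC set (up to 114 uM) was tested for blocking CIB1 binding to a fluorescein-tagged alphaIIb peptide, with FP detection at 480/540 nm.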

Records with an inconclusive call do not appear. Activity calls are given as the source filed them. Calls come from the whole dose curve; as a rule, active = well fitted curve in the direction sought with a large enough effect; inconclusive = small, poorly fitted or top-dose-only effect, or another doubt; inactive = no such curve, though single readings can be large; an effect the other way counts as inactive or inconclusive.

Sequence of Single-stranded DNA cytosine deaminase (Homo sapiens) (Q9GZX7 whole entry, looked up): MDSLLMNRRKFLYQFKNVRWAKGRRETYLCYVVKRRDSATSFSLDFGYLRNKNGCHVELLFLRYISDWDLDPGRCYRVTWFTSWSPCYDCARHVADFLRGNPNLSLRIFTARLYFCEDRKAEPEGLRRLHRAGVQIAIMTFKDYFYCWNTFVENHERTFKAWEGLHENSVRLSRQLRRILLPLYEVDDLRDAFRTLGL

Turning to `C[C@@H]1COCCN1c1cc(=O)n2c(n1)N(Cc1cncc(Cl)c1)[C@H](C(F)(F)F)CC2`, the Potency result in assay [1] and in assay [2] was “inactive” throughout.

Take `CS(=O)(=O)Nc1cc2occ(NC=O)c(=O)c2cc1Oc1ccccc1`: in assay [1], the Potency result is “inactive”.

With `Fc1ccc2[nH]ccc2c1-c1nc(N2CCOCC2)c2sc(CN3CCN(CC4CC4)CC3)cc2n1`, the Potency in [1] is 33 µM (active). For the same molecule, the Potency result in [2] is “inactive”.

On to `CC#C[C@@H](CC(=O)O)c1ccc(OCc2cccc(-c3ccc(C(F)(F)F)cc3)c2)cc1`, for which the Potency result in [1] and in [2] was “inactive” throughout.

Regarding `O=C(Nc1ccc2[nH]nc(-c3ccncc3)c2c1)[C@@H]1CCN(CC(=O)N2CCN(c3ccc(-c4ncccn4)cc3)CC2)C1`, in assay [1], the Potency result is “inactive”.

Take `COC1CCN(C(=O)c2cc(Cc3n[nH]c(=O)c4ccccc34)ccc2F)CC1`: the Potency entry in assay [1] and in assay [2] was “inactive” in each case.

In the case of `O=C(Nc1cccnc1)c1cc(-c2ccnc(F)c2)ccc1OCc1ccccc1`, the Potency entry in [1] and in assay [2] was “inactive” in each case.

`NCCCC(=O)O`: the Potency entry in [3] is “inactive”. Also, the outcome in [4], in assay [5], in assay [6] and in assay [7] was inactive.

With `CN1CC[C@@H](c2c(O)cc(O)c3c(=O)cc(-c4ccc(C(F)(F)F)cc4Cl)oc23)[C@@H]1CO`, the Potency in assay [1] was 13.1 µM (active). Further, in assay [2], the Potency entry was “inactive”.

`CN[C@H]1CC[C@@H](c2ccc(Cl)c(Cl)c2)c2ccccc21`: the Potency in assay [3] was 28.2 µM (active). In addition, the molecule was classed as inactive in assay [4], in assay [9], in [5], in assay [6], in [10] and in assay [7]. In addition, the Potency result in assay [8] and in assay [2] was “inactive” throughout.

As to `Fc1ccc(-c2nc(-c3ccccc3F)[nH]c2-c2ccncc2)cc1`, the Potency result in assay [1] and in assay [2] was “inactive” in each case.

For `Cc1[nH]c(/C=C2\C(=O)Nc3ccc(S(=O)(=O)N(C)c4cccc(Cl)c4)cc32)c(C)c1C(=O)N1CCN(C)CC1`, the Potency in assay [1] was 16.5 µM (active). In addition, the Potency result in [2] is “inactive”.

Regarding `O=C(Cc1cccc(OC(F)(F)F)c1)Nc1ccc(CCCCc2nnc(NC(=O)Cc3ccccn3)s2)nn1`, the Potency entry in assay [1] and in assay [2] was “inactive” each time.

With `O=C([C@@H](Cc1cccc(C(F)(F)F)c1)NS(=O)(=O)c1cc(F)c2c(c1)CCNC2)N1CCCC1`, the Potency result in assay [1] and in [2] was “inactive” throughout.

Turning to `O=C(O)C1=CO[C@@H](O[C@@H]2O[C@H](CO)[C@@H](O)[C@H](O)[C@H]2O)[C@@H]2C(CO)=CC[C@H]12`, the Potency entry in assay [1] and in [2] was “inactive” in each case.
